# Experimental data reported in PubChem BioAssay (NCATS).
# Inconclusive results are not listed. Values without a mark were called inactive.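 How the source made its calls: active means dose-dependent loss of cell ATP signal giving a full or clear fitted curve, ranked by lower potency value; inconclusive means weak partial curve or response only at the top dose; inactive means no loss of viability signal.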
# Assay: Cell Viability - Jurkat (AID 426);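 further: cells exposed to compound for 40 hours at 37 °C before ATP read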
# Conditions: qHTS
# How it was run: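 Cytotoxicity taken as drop in cellular ATP (CellTiter-Glo luminescence, 20 min room temperature) after 40 hr, 37C treatment of 5000 Jurkat Clone E6-1 cells per well; concentration-response fitted with Hill equation for AC50.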
# Potency means the concentration at half of the fitted maximal effect.
row,Compound,Potency [µM]
1,CC(C)N(C)C,> 92
2,CC(=O)c1cccc([N+](=O)[O-])c1,> 92
3,CC(=O)OCCC(C)C,> 92
4,CCN(Cc1ccccc1)c1ccccc1,> 92
5,Cc1ccc(C#N)cc1,> 92
6,Cc1ccccc1Br,> 92
7,O=P(O)(OCc1ccccc1)OCc1ccccc1,> 92
8,C=CCCC,> 92
9,CC(C)Nc1ccccc1,> 92
10,Cc1ccc(Br)cc1,> 92
11,S=C([S-])NCCNC(=S)[S-].[Zn+2],> 92
12,CC(C=O)Cc1ccc(C(C)(C)C)cc1 (stereo not given),> 92
13,CCCCCCCN,> 92
14,CC(C)C(C)C,> 92
15,CC(C)(C)c1ccc(OCC2CO2)cc1 (stereo not given),> 92
16,Cc1ccc2c(c1[N+](=O)[O-])C(=O)c1ccccc1C2=O,> 92
17,CCCCCCO,> 92
18,O=C(O)c1ccccc1Cl,> 92
19,Nc1cc(Cl)c([N+](=O)[O-])cc1O,> 92
20,COCCOC(=O)c1ccccc1C(=O)OCCOC,> 92

row,Compound,Potency [µM]
1,OCCO,> 92
2,CCC(C)=O,> 92
3,Nc1cc(S(=O)(=O)O)ccc1O,> 92
4,O=CNc1ccccc1,> 92
5,C=C(C)C(=O)OCC(C)C,> 92
6,CC(=O)c1ccc([N+](=O)[O-])cc1,> 92
7,Nc1cc([N+](=O)[O-])ccc1C(=O)O,> 92
8,C=CCCCCCCC=C,> 92
9,CC(C)CCOC(=O)/C=C/c1ccccc1,> 92
10,ClCCl,> 92
11,CO[Si](CCCNCCC[Si](OC)(OC)OC)(OC)OC,> 92
12,Cc1ccc(N(C)C)cc1,> 92
13,COC(=O)CCCC(=O)OC,> 92
14,CCCCN(CCO)CCCC,> 92
15,CCOC(=O)C(C)C(C)=O (stereo not given),> 92
16,C[C@@H]1CC2(OC3C[C@@]4(C)C5=CC[C@H]6C(C)(C)C(O[C@@H]7OC[C@@H](O)[C@H](O)[C@H]7O)CC[C@@]67C[C@@]57CC[C@]4(C)C31)OC(O)C1(C)OC21 (stereo not given in full),> 92
17,CC(C)(C)OC=O,> 92
18,Cc1ccccc1C#N,> 92
19,C=Cc1ccccc1C=C,> 92
20,CC(C)=CCC/C(C)=C/C=O,> 92
